Source: PubChem
ssDAF-12 act – S. stercoralis DAF-12 nuclear receptor activators, primary screen, cell-based, luminescence, HEK293, GRIP1 co-expression, lit1-tk-luc | Nuclear hormone receptor DAF-12 (Strongyloides stercoralis) | activation, % at 6.8 µM | 370,000 compounds, 1% hits | HEK293 ssDAF-12/GRIP1 lit1-tk-luc reporter; % of 3 µM dafachronic acid response | AID 652126, 2013;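 active = activation above the mean over all tested compounds plus 3 SD, cut at about 0.9% in these data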;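 note: 0% = DMSO-only wells and 100% = 3 µM delta7-dafachronic acid wells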
hcDAF12 agonist – H. contortus DAF-12 nuclear receptor activators, primary screen, cell-based, luminescence, HEK293, lit1-tk-luc reporter; HEK293 hcDAF-12 lit1-tk-luc reporter; 0% DMSO, 100% Δ7-dafachronic acid; activation, % at 6.8 µM; 370,000 compounds, 1.4% hits; AID 652067, 2013;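 active = activation above the mean of all tested compounds plus 3 SD, cut at about 5.5% in these data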;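 note: 100% = response to 3 µM Δ7-dafachronic acid high control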
hgDAF12 agonist – H. glycines DAF-12 receptor agonists, primary screen, cell-based, luminescence, HEK293, GAL4 fusion, UAS-luciferase. HEK293 GAL4-hgDAF12 UAS-luciferase reporter, agonist luminescence; normalized to butyrate control. AID 687014, 2013. Nuclear hormone receptor DAF-12 (Heterodera glycines), GAL4 fusion. activation, % at 6.8 µM. 370,000 compounds, 1.8% hits;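 active = activation above a cutoff set at the mean of all screened compounds plus 3 SD, cut at about 10% in these data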;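 note: 0% = DMSO wells and 100% = sodium butyrate wells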
DAX1 inh-1 – DAX1 (NR0B1) inhibitors, primary screen, cell-based, HEK293, Gal4-DAX1, luciferase luminescence | inhibition, % at 6.75 µM | AID 504766, 2011 | Nuclear receptor subfamily 0 group B member 1 (Homo sapiens), P51843 | 340,000 compounds, 0.99% hits | HEK293 Gal4-DAX1 luciferase reporter;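 active = inhibition above the mean over all tested compounds plus 3 SD, cut at about 4.2% in these data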;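 note: 0% = DAX1-transfected cells with DMSO and 100% = empty-vector control cells with DMSO; inhibition shows as a rise in luminescence from relieved DAX1 repression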
Target sequence (P51843 207-470 limits assumed): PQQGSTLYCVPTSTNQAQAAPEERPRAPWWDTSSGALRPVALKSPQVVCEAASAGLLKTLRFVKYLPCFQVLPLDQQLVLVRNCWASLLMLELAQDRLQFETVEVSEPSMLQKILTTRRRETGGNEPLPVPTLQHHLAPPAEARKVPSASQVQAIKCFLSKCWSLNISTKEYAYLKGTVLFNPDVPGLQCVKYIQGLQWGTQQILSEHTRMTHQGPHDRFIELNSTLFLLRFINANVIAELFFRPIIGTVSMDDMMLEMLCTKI
DAX1 inh-2 – DAX1 (NR0B1) inhibitors on StAR promoter, primary screen, cell-based, luminescence, SF-1 (NR5A1), full-length DAX-1. HEK293T StAR-luciferase reporter, SF-1/DAX-1 repression relief. inhibition, % at 6.8 µM. 370,000 compounds, 1.1% hits;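 active = inhibition above the mean over all tested compounds plus 3 SD, cut at about 3.6% in these data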;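 note: 0% = DAX-1 cells with DMSO and 100% = cells lacking DAX-1 with DMSO; higher inhibition means more luminescence from relief of DAX-1 repression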
An asterisk follows results filed as active; / = no result given. An excerpt weighted towards active compounds, which were near 4.1% of everything screened.

SMILES	ssDAF-12 act	hcDAF12 agonist	hgDAF12 agonist	DAX1 inh-1	DAX1 inh-2
COc1cc(/C=N/N2CCOCC2)ccc1OCc1ccc(Cl)cc1	-1	3	10	1	3
COc1ccc(O)c(-c2cc(-c3cccc(Br)c3)n[nH]2)c1	0	3	6	0	0
CC(=O)C(C(c1ccccc1)N1CCOCC1)N1CCOCC1 (stereo unspecified)	-1	0	-3	0	0
Cc1ccc2nc(-c3ccc(Cl)cc3)c(Cc3cccc(F)c3)n2c1	0	0	8	/	3
Cc1cccc(NC(=O)C2C3CCCCC32)c1 (stereo unspecified)	-1	0	4	5.5*	0
O=C(Nc1cccnc1Cl)c1ccc(Cl)cc1	0	1	12*	2	1
N/C(=N\OC(=O)COc1ccc(Cl)cc1Br)c1cccnc1	-1	2	11*	1	1
COc1ccc(CN(CCN2CCOCC2)C(=O)c2cc(Cl)ccc2F)cc1OC	-1	0	-1	/	1
CCCC1CCC2(CC1)CCC2OC(=S)Nc1ccc(N(C)C)cc1 (stereo unspecified)	0	-1	-1	/	/
CC(C)n1c(=N)c(C(=O)NCCc2ccccc2)cc2c(=O)n3ccccc3nc21	-1	2	6	-1	0
CCCCNC(=O)C[C@H]1C[C@@]2(C(=O)OC)C(=C[C@H](C3CCCC3)O[C@@H]2C)N(CCC2=CCCCC2)C1=O	-1	3	-1	/	-1
CCCCS(=O)(=O)N1C2=NC3=C(C(=O)N(CCOC)C3=O)C3N(C)c4ccccc4[C@]23C[C@H]1CO (stereo partly specified)	-1	-1	-3	/	0
COc1cccc(NC(=O)COC(=O)c2ccccc2F)c1	-2	-2	-1	-1	1
COc1ccccc1C(=O)NC(=Nc1nc2ccccc2o1)NC(=O)c1ccccc1OC	0	5.9*	1	-2	1
COC(=O)[C@]12C[C@H](CC(=O)NCc3cccs3)C(=O)N(Cc3cccc4ccccc34)C1=C[C@H](C(C)(C)C)O[C@@H]2C	-1	2	4	/	-2
CC(=O)c1cccc(NC(=O)c2cc3ccccn3n2)c1	0	1	7	0	3.7*
COC1CCN(C(=O)C2CCC(=O)N(C3CCCCCC3)C2)CC1 (stereo unspecified)	0	6.3*	5	1	1
COc1cc(/C=C/c2ccc3cccc(O)c3n2)cc(Br)c1OC	0	1	12*	2	1
Cc1cccnc1NC(=O)COc1ccc2oc3c(c2c1)CCCC3	-1	0	-1	0	0
CC(=O)NCCC(=O)N1CCc2c([nH]c3ccccc23)C1c1cccc(Cl)c1 (stereo unspecified)	-1	4	-1	-1	0
Cn1c2ccc(Br)cc2c2nnc(SCC(=O)O)nc21	1	5.7*	3	1	0
O=C(O)Cn1cc(C(=S)N2CCCCC2)c2ccccc21	-2	3	0	6.2*	1
O=C(Nc1ccc2c(c1)OCCO2)c1cccc(Cl)c1Cl	0	4	12*	3	2
Nn1c(SCc2ccc(Br)cc2)nnc1-c1n[nH]c2c1CCC2	-1	-2	2	/	0
Cc1ccc(C2=NNC(=Nc3ccc(F)cc3)SC2)cc1	-1	5.7*	11*	0	0
CCC[C@H]1[C@@H](NC(=O)C(c2ccccc2)c2ccccc2)CC[C@@]23CCCN2C(=O)CCC[C@@H]13	-2	-2	0	/	/
c1nc2nc3c(c(N4CCCC4)n2n1)CCCC3	-1	-1	-2	/	0
CN=C1S/C(=C/c2cc(C)n(-c3ccc(Cl)cc3F)c2C)C(=O)N1C	-2	-1	10	/	/
O=C(CSc1nc2ccc(Cl)cc2[nH]1)Nc1ccc2[nH]c(=O)[nH]c2c1	1.0*	3	0	0	1
